Tau fil binding – binders of human tau filaments. recombinant tau filaments, thioflavin S fluorescence, 15 h; filaments grown with octadecylsulfate alongside compound. Potency, µM (doses to about 57.1 µM). 2% of 71,000 active. P10636. AID 596;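 further: actives lower thioflavin S fluorescence by blocking filaments or displacing dye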
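Read-out: ThS fluorescence, 450 nm excitation/510 nm emission; lower signal marks blocked filament formation or displaced dye. Tau at 1 uM with 30 uM ODS, 10 uM ThS, 5 mM DTT, 100 mM NaCl, 10 mM HEPES pH 7.4; 15 h, 37 C.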
BRCT inh red – BRCT-phosphoprotein interaction inhibition (red fluorophore); P38398; BRCT-phosphopeptide binding, red fluorescence polarization; Potency, µM (highest dose often 76.9 µM), actives largely listed as inhibitors; 0.03% of 75,000 active; AID 892
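Rhodamine-labelled pBACH1 10-mer (100 nM) bound to BRCT domain (100 nM) at pH 7.3; compounds incubated 12 min room temperature, polarization read. Free peptide defines full inhibition; unlabelled decapeptide titrated as control.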
Pol III holo inh – blocks replication by bacterial DNA polymerase III holoenzyme. Potency, µM (series often up to 57.1 µM). AID 603. 0.25% of 71,000 active. reconstituted DNA polymerase III holoenzyme replication, biochemical
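Reconstituted *E. coli* holoenzyme (0.35 nM Pol III, 1 nM beta, 154 nM SSB, 2 nM primase) was preincubated with compound for 15 min at RT. Synthesis on 1.4 nM ssM13Gori ran 35 min, then was stopped with PicoGreen/EDTA and read as dsDNA fluorescence.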
BRCT PPI green – BRCA1 BRCT-phosphoprotein interaction inhibition; P38398; BRCA1 BRCT-phosphopeptide binding, green fluorescence polarization; Potency, µM (doses to about 76.9 µM), most hits filed as inhibitors; 0.05% of 75,000 active; AID 875
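Compounds were incubated for 12 min at room temperature with a complex of 100 nM fluorescein-tagged pBACH1 decapeptide and 250 nM His-tagged BRCT protein. Buffer was phosphate pH 7.3 with EDTA, DTT and Tween 20. Disruption of binding lowers the polarization signal.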
Hsp90 Hop PPI – changes Hsp90-Hop TPR2A binding signal, up or down | AlphaScreen TPR2A-His6 binding biotin-Hsp90 C-terminal peptide | Potency, µM (highest dose often 57 µM) | 0.44% of 71,000 active; active means well fitted curve in either direction with a large enough effect
TsaE inh – displaces an ADP probe from E. coli YjeE (TsaE). AID 605. 0.05% of 71,000 active. P0AF67. Potency, µM. purified YjeE enzyme, qHTS inhibition assay
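Purified YjeE (10 uM) with BODIPY Texas Red-labeled ADP probe (2 uM); compounds pin-transferred, 15 min at room temperature. Binding inhibition read as decreased fluorescence polarization; ADP titration as control.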
Hsp90 TPR2A CRC – confirmation and counter-screen of Hsp90 TPR2A co-chaperone interaction disrupters; shares compounds with Hsp90 Hop PPI; AlphaScreen TPR2A-His6 / biotin-Hsp90 peptide binding; activity, negative = inhibition, % at 40 µM or 46 µM, hits read low; 100% of 45 active; AID 632;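 active means compound lowering the Hsp90 and TPR2A binding signal, whether or not the linker counterscreen also flagged it as an artifact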
A number is an active result; . = inactive; / = not tested or not shown; + = active, no number; [ ] = dose if it differs, or a comment. Shown are actives, neighbours in structure and some others; about 2.4% of the full set was active somewhere. Unless noted, the call rests on the fitted dose curve; in most records, active means well fitted curve in the direction sought with a large enough effect; inconclusive means small, poorly fitted or top-dose-only effect, or another doubt; inactive means no such curve, though single readings can be large; an effect the other way counts as inactive or inconclusive.

SMILES	Tau fil binding	BRCT inh red	Pol III holo inh	BRCT PPI green	Hsp90 Hop PPI	TsaE inh	Hsp90 TPR2A CRC
CCn1nc(-c2cccs2)nc2c(=O)n(C)c(=O)nc1-2	.	.	.	.	1.6µM	.	+
C#CCN[C@@H](C)Cc1ccccc1	.	.	.	.	.	.	/
Cn1nc(Cc2ccccc2)nc2c(=O)n(C)c(=O)nc1-2	/	/	/	/	/	/	+
CC(=O)[C@@H]1CC[C@H]2[C@H]3CC[C@H]4C[C@@H](O)CC[C@]4(C)[C@@H]3CC[C@]12C	.	.	.	.	.	.	/
CCCN1CCO[C@@H]2c3cc(O)ccc3OC[C@@H]21	40µM	.	.	.	.	.	/
CN(C)CS/C(N)=N/[C@H](O)C(Cl)(Cl)Cl	.[11.4 µM]	.[15.4 µM]	.[11.4 µM]	.[15.4 µM]	.[11 µM]	.	/

From PubChem
